Calls of active or inactive are those of the source.
What was measured:
Albumin (Bos taurus) = Albumin (Bos taurus) (UniProt P02769); assay: compounds binding labelled BSA control protein – biochemical, small-molecule microarray, Alexa647 label, 635/667 nm fluorescence, artefact control for SMM control protein annotation, profiling panel (AID 1118); settings: BSA-A647 binding, fluorescence 635 nm, higher = more signal;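 further: score merges 667 nm emission intensity and signal-to-noise per printed compound spot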
Chain of Albumin (Bos taurus) (P02769 whole entry, looked up): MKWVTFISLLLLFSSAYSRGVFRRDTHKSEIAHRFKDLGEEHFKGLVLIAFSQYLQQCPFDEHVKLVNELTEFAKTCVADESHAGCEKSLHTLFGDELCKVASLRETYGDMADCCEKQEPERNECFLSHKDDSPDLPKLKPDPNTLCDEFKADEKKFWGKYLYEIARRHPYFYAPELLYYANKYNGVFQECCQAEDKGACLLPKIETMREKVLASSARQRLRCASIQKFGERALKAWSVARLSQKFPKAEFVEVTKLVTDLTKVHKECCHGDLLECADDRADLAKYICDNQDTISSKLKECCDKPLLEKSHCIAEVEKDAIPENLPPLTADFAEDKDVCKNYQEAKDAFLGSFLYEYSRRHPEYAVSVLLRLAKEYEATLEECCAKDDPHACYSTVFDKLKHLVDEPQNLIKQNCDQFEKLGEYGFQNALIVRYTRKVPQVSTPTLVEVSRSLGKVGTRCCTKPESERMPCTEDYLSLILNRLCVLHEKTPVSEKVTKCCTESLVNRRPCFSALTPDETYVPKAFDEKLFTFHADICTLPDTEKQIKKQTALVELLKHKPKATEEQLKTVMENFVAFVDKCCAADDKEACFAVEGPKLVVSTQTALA

[1] = probe aXIP binding to arrayed compounds – biochemical, NeuroSMM set, 635/667 nm fluorescence, primary screen (AID 1119); settings: small-molecule microarray, higher = more signal, called active from +8 up or from −8 down;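 further: probe is the protein aXip251-270 applied at 1 µg/mL to compound-printed slides; binding of probe to printed compounds measured as 667 nm fluorescence plus signal to noise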
[2] = probe aNOTCH3 binding on compound microarray – biochemical, small-molecule microarray, 635/667 nm fluorescence, primary screen (AID 1120); settings: higher = more signal;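 further: probe is a biotin-tagged antibody raised against NOTCH3 rather than NOTCH3 protein; score merges spot fluorescence near 667 nm with spot signal to noise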
[3] = probe aNOTCH2 binding on compound microarray – biochemical, small-molecule microarray, 635/667 nm fluorescence, primary screen (AID 1121); settings: higher = more signal;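 further: score merges feature fluorescence read at 667 nm with its signal to noise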
[4] = biological target: Carbonic anhydrase 2 (Homo sapiens) (UniProt P00918); assay: compounds binding carbonic anhydrase 2 – biochemical, small-molecule microarray, Alexa647-labelled CAII, profiling panel (AID 1122); settings: CAII-A647 binding fluorescence, higher = more signal
[5] = COS7 lysate on small-molecule microarray, probe aHis, 635 nm (AID 1123); settings: COS7 cell lysate, fluorescence, higher = more signal;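 further: z-score combines 667nm fluorescence intensity with signal-to-noise per printed compound spot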
[6] = probe aLAP1 signal on lysate-treated microarray – cell lysate, small-molecule microarray, COS7 lysate, primary screen (AID 1124); settings: probe aLAP1, fluorescence, higher = more signal;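 further: lysate comes from COS7 cells expressing LAP1 and is applied at 0.3 µg/mL; score merges spot fluorescence near 667 nm with signal-to-noise over triplicate slides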
Sam68 (KHDRBS1) = assay: compounds binding KHDRBS1 protein – biochemical, small-molecule microarray, 635 nm fluorescence, primary screen (AID 1125); settings: higher = more signal;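 further: score merges 667 nm channel intensity with signal to noise over triplicate slides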
[7] = test system: Chordin-like protein 2 (CHRDL2); assay: compounds binding chordin-like 2 – biochemical, small-molecule microarray, 635 nm fluorescence, primary screen (AID 1126); settings: fluorescence 635 nm, higher = more signal;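 further: printed compound slides probed with Chrdl2 protein at 4 µg/mL for 1 h at 4 C; score merges 667 nm emission intensity with signal to noise over three replicate slides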
[8] = biological target: Concanavalin-A (Canavalia ensiformis) (UniProt P02866); assay: compounds binding concanavalin A lectin – biochemical, small-molecule microarray, Alexa647 label, 635 nm, artefact control for SMM control protein annotation, primary screen (AID 1127); settings: ConA-A647 binding fluorescence, higher = more signal;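 further: z combines 667 nm emission intensity with signal-to-noise across three replicate slides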
Chain of Concanavalin-A (Canavalia ensiformis) (P02866 whole entry, looked up): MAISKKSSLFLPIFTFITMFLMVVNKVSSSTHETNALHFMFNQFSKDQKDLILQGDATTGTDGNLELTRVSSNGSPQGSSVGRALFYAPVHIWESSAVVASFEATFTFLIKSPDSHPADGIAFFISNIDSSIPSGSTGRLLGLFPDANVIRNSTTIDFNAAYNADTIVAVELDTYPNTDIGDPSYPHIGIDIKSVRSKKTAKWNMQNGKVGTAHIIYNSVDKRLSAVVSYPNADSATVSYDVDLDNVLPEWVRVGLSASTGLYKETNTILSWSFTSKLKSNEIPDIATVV

[9] = compounds binding Alexa647 anti-His antibody – biochemical, small-molecule microarray, 635 nm fluorescence, artefact control for SMM control protein annotation, primary screen (AID 1128); settings: higher = more signal;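 further: score merges feature fluorescence with signal-to-noise for each printed compound spot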
[10] = test system: Human papillomavirus type 1a E7 protein (residues 1-88); assay: HPV1a E7 small-molecule binders, primary screen, biochemical, small-molecule microarray, residues 1-88, 635 nm (AID 1129); settings: small-molecule microarray binding, fluorescence 635 nm; higher = more signal
[11] = biological target: Focal adhesion kinase 1 (Homo sapiens) (UniProt Q05397); assay: PTK2 protein binding on printed compound slides – biochemical, small-molecule microarray, 635/667 nm fluorescence, BSA, DTT, primary screen (AID 1130); settings: 635 nm fluorescence, higher = more signal;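 further: composite of spot emission at 667 nm and signal to noise over triplicate slides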
Chain of Focal adhesion kinase 1 (Homo sapiens) (Q05397 whole entry, looked up): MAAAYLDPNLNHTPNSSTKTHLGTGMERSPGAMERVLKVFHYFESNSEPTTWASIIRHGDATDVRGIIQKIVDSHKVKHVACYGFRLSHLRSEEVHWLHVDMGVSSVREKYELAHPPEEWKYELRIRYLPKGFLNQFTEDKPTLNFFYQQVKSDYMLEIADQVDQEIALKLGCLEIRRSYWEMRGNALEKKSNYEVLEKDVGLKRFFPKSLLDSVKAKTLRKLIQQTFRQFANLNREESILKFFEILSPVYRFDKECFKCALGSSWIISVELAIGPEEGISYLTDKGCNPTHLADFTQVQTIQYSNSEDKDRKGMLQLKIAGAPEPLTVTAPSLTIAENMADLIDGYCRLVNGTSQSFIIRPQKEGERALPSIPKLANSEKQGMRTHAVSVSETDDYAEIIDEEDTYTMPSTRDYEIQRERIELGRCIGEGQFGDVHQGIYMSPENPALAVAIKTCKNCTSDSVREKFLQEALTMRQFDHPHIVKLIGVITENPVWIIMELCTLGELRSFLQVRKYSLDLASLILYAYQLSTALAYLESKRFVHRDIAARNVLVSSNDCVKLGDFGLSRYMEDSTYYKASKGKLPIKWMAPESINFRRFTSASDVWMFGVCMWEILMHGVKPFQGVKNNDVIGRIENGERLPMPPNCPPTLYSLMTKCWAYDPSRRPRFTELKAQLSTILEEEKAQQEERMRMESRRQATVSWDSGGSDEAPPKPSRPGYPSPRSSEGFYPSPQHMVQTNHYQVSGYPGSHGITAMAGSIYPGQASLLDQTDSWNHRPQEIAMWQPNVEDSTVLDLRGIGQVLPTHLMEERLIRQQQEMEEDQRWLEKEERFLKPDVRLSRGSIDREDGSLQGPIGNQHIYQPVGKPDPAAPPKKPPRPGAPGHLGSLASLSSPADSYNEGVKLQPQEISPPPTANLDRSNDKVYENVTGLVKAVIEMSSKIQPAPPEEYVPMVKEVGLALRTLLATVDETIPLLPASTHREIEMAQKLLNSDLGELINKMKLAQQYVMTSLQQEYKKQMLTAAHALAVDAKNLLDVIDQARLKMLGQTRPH

[12] = test system: Fibrinogen (Alexa647-labelled); assay: Alexa647-fibrinogen binding to printed small molecules – biochemical, small-molecule microarray, 635/667 nm fluorescence, artefact control for SMM control-protein annotation, profiling panel (AID 1131); settings: fibrinogen-A647 binding fluorescence, higher = more signal;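 further: z-score merges 667 nm fluorescence with per-spot signal-to-noise over triplicate slides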
[13] = biological target: Follistatin (Homo sapiens) (UniProt P19883); assay: FST protein binding to printed compounds – biochemical, small-molecule microarray, 635/667 nm fluorescence, primary screen (AID 1132); settings: 635 nm fluorescence, higher = more signal
Chain of Follistatin (Homo sapiens) (P19883 whole entry, looked up): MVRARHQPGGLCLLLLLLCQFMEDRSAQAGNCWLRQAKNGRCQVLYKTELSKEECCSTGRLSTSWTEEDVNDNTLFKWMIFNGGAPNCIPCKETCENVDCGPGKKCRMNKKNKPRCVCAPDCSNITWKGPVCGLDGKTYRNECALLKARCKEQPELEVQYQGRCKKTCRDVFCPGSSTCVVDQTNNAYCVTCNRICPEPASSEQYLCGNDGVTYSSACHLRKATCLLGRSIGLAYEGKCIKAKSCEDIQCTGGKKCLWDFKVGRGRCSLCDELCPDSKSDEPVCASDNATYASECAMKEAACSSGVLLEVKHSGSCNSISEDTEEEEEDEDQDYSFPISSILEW

[14] = biological target: Fibroblast growth factor 2 (Homo sapiens) (UniProt P09038); assay: basic fibroblast growth factor binding to printed compounds – biochemical, small-molecule microarray, 635/667 nm fluorescence, primary screen (AID 1133); settings: FGF2, fluorescence 635/667, higher = more signal
Chain of Fibroblast growth factor 2 (Homo sapiens) (P09038 whole entry, looked up): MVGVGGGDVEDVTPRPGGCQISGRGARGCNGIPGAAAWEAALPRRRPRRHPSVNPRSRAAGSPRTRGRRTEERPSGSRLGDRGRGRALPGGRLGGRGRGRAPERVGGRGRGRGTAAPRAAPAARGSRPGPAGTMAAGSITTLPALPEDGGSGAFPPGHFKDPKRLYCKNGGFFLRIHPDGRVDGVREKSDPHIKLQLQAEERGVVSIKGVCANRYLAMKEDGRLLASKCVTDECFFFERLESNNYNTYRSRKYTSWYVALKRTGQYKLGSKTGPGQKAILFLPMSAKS

[15] = JC-1 mitochondrial potential readout, lung cancer cells – cell-based, A549, JC-1 fluorescence, basal, 24 h, 100 nL, profiling panel (AID 1138); settings: higher = more signal;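 further: A549 lung adenocarcinoma cells under basal conditions with no added stimulus; test concentration not given here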
Lefty1 = Lefty1 protein binding to printed compounds – biochemical, small-molecule microarray, 635/667 nm fluorescence, primary screen (AID 1139); settings: fluorescence 635/667, higher = more signal
[16] = test system: wheat germ agglutinin (Triticum aestivum), Alexa647-labelled; assay: Alexa647-WGA lectin binding to printed small molecules – biochemical, small-molecule microarray, 635/667 nm fluorescence, artefact control for SMM control-protein annotation, profiling panel (AID 1140); settings: WGA-A647 binding, 635 nm fluorescence, higher = more signal;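 further: score merges 667 nm feature emission with signal to noise over triplicate slides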
[17] = biological target: Luciferin 4-monooxygenase (Photinus pyralis) (UniProt P08659); assay: inhibition of purified Photinus pyralis luciferase – biochemical, luminescence, purified enzyme, 2006 set, primary screen (AID 1141); settings: purified firefly luciferase, SteadyGlo luminescence, 30 min; higher = more signal, called active from +8 up or from −8 down;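 further: cell-free assay with purified firefly luciferase at 100 ng per well in PBS; test concentration not given here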
Chain of Luciferin 4-monooxygenase (Photinus pyralis) (P08659 whole entry, looked up): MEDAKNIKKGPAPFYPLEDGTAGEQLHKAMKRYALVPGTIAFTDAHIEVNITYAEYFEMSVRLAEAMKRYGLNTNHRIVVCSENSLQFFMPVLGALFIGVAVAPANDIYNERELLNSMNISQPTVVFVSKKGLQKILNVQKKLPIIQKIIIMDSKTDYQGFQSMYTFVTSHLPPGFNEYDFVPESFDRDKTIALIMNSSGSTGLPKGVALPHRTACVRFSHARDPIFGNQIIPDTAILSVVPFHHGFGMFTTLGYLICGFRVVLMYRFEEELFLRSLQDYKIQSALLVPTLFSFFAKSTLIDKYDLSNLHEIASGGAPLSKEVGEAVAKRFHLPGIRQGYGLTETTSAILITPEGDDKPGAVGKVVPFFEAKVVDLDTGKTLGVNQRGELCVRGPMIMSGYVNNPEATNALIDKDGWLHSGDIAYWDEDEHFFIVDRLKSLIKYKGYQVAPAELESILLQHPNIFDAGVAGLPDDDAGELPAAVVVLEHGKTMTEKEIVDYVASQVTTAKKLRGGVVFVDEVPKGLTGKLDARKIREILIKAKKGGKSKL

For `CCOC(=O)C=C1C[C@@H](c2cccc([N+](=O)[O-])c2)O[C@@H](c2cccc([N+](=O)[O-])c2)O1`, the composite z-score (Albumin (Bos taurus)) was 0.817, the composite Z-score [1] was 0.636 (inactive) and the composite z-score [2] was 0.13. It also gave a composite z-score [3] of -0.125, a composite z-score [4] of 0.425 and a composite z-score [5] of 2.07. It also gave a composite z-score [6] of 0.863, a composite z-score (Sam68 (KHDRBS1)) of 1.32 and a composite z-score [7] of 0.338. The composite z-score [8] was 1.1, the composite z-score [9] was 1.1 and the composite z-score [10] was 1.11. The composite z-score [11] was 0.867, the composite z-score [12] was 0.871 and the composite z-score [13] was 0.669. It also gave a composite z-score [14] of 0.715, a z-score [15] of 3.03 and a composite z-score (Lefty1) of 0.279. The composite z-score [16] was 0.697 and the z-score [17] was 1.31 (inactive).

For `CCCCCN1CC=CC23O[C@@H]4/C=C\CCCOC(=O)C4[C@H]2C(=O)N(CCCCCO)[C@@H]3C1=O` (stereo not given in full), the composite z-score (Albumin (Bos taurus)) was -0.191, the composite Z-score [1] was -0.594 (inactive) and the composite z-score [2] was -0.233. The composite z-score [3] was -0.182, the composite z-score [4] was 0.777 and the composite z-score [5] was -1.89. The composite z-score [6] was -0.682, the composite z-score (Sam68 (KHDRBS1)) was -0.178 and the composite z-score [7] was -0.801. The composite z-score [8] was -0.691, the composite z-score [9] was 0.163 and the composite z-score [10] was -0.766. For the same compound, the composite z-score [11] was -0.565, the composite z-score [12] was -0.832 and the composite z-score [13] was -0.38. It also gave a composite z-score [14] of -1.11, a z-score [15] of 0.27 and a composite z-score (Lefty1) of -0.0788. The composite z-score [16] was -0.662 and the z-score [17] was -3.1 (inactive).

With `CC(C)(C)OC(=O)CC[C@]1(C(N)=O)N=C(c2ccc(OCCCO)cc2)O[C@H]1c1ccccc1N=[N+]=[N-]` the composite z-score (Albumin (Bos taurus)) was 0.426, the composite Z-score [1] was 0.59 (inactive) and the composite z-score [2] was 0.156. For the same compound, the composite z-score [3] was -0.084, the composite z-score [4] was 0.791 and the composite z-score [5] was 1.61. For the same compound, the composite z-score [6] was 0.242, the composite z-score (Sam68 (KHDRBS1)) was 0.522 and the composite z-score [7] was -0.416. The composite z-score [8] was 0.741, the composite z-score [9] was 2.8 and the composite z-score [10] was 0.977. For the same compound, the composite z-score [11] was 0.178, the composite z-score [12] was 0.746 and the composite z-score [13] was 1.2. It also gave a composite z-score [14] of 0.38, a z-score [15] of -0.12 and a composite z-score (Lefty1) of -0.512. The composite z-score [16] was 1.1 and the z-score [17] was -8.33 (active).

In the case of `C=C(C)C1CN([C@H](CO)c2ccccc2)C(=O)/C1=C\c1ccccc1` (stereo not given in full), the composite z-score (Albumin (Bos taurus)) is reported as 0.252, the composite Z-score [1] is reported as -0.137 (inactive) and the composite z-score [2] is reported as -0.0647. It also gave a composite z-score [3] of -0.0741, a composite z-score [4] of 0.158 and a composite z-score [5] of -0.574. For the same compound, the composite z-score [6] was 0.027, the composite z-score (Sam68 (KHDRBS1)) was 0.168 and the composite z-score [7] was 0.467. The composite z-score [8] was 0.0006, the composite z-score [9] was -0.288 and the composite z-score [10] was 0.145. The composite z-score [11] was -0.234, the composite z-score [12] was 0.237 and the composite z-score [13] was 0.803. The composite z-score [14] was 1.14, the z-score [15] was -1.06 and the composite z-score (Lefty1) was -0.0605. For the same compound, the composite z-score [16] was 0.726 and the z-score [17] was 0.264 (inactive).

For `O=C1NC(=O)C2C1C=CC(C(O)C(O)CO)N2Nc1ccccn1` (stereo not given), the composite z-score (Albumin (Bos taurus)) was 0.319, the composite Z-score [1] was 0.035 (inactive) and the composite z-score [2] was 0.0026. The composite z-score [3] was -0.207, the composite z-score [4] was 0.315 and the composite z-score [5] was 0.344. The composite z-score [6] was 0.635, the composite z-score (Sam68 (KHDRBS1)) was 0.523 and the composite z-score [7] was 0.105. The composite z-score [8] was 0.932, the composite z-score [9] was 0.37 and the composite z-score [10] was 0.434. For the same compound, the composite z-score [11] was -0.201, the composite z-score [12] was 0.485 and the composite z-score [13] was 0.176. It also gave a composite z-score [14] of -0.0885, a z-score [15] of 0.767 and a composite z-score (Lefty1) of 0.0364. The composite z-score [16] was 0.333 and the z-score [17] was -1.41 (inactive).

In the case of `COCCCNC(=O)[C@@]1(Cc2ccccc2I)c2ccccc2C(=O)N(Cc2ccccc2OC)[C@H]1c1ccc(CO)cc1`, the composite z-score (Albumin (Bos taurus)) is reported as -0.685, the composite Z-score [1] is reported as 0.0679 (inactive) and the composite z-score [2] is reported as -0.134. It also gave a composite z-score [3] of -0.14, a composite z-score [4] of 0.542 and a composite z-score [5] of 2.31. It also gave a composite z-score [6] of -0.143, a composite z-score (Sam68 (KHDRBS1)) of 0.614 and a composite z-score [7] of -1.82. For the same compound, the composite z-score [8] was 0.911, the composite z-score [9] was 3.03 and the composite z-score [10] was 1.18. It also gave a composite z-score [11] of 0.0958, a composite z-score [12] of 0.198 and a composite z-score [13] of -0.268. It also gave a composite z-score [14] of -0.39, a z-score [15] of 1.93 and a composite z-score (Lefty1) of -1.26. For the same compound, the composite z-score [16] was 0.214 and the z-score [17] was -0.773 (inactive).

From PubChem BioAssay
